# Screen size: about 5,500 compounds; about 2,000 (36%) were called active. Not shown: some 18% with an inconclusive outcome. The list shows a part of the results. Values without a mark were called inactive. No stated cut-off is given here; in the data, active means normalized growth mostly below about 0.91 (no sharp cut-off); inconclusive means no clear call, values can overlap the other calls; inactive means mostly above about 0.92.
# Assay: chemical genetic growth profiling, strain panel (AID 1159580);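 further: tested at 20 µM; growth read once vehicle control cultures reached saturation at 30 °C; 1 = growth at the plate median or of vehicle wells; lower values mean less growth of the strain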
# Settings: S. cerevisiae deletion strains, growth OD
compound,measurement,setting,value
C[C@@H]1O[C@H](C[N+](C)(C)C)C[C@H]1O,normalized growth,"locus YAL013W, strain DEP1, hits give low values",1.01
same,normalized growth,"locus YAL040C, strain CLN3, hits give low values",1
same,normalized growth,"locus YCL061C, strain MRC1 (second series), hits give low values",1.01
same,normalized growth,"locus YDR363W, strain ESC2, hits give low values",0.993
same,normalized growth,"locus YER002W, strain NOP16, hits give low values",1.02
same,normalized growth,"locus YMR263W, strain SAP30, hits give low values",1.01
same,normalized growth,"locus YNL128W, strain TEP1, hits give low values",1
same,normalized growth,"locus YNL153C, strain GIM3, hits give low values",1.02
same,normalized growth,"locus YNL175C, strain NOP13, hits give low values",1.01
same,normalized growth,"locus YNL197C, strain WHI3, hits give low values",1.01
same,normalized growth,"locus YNL224C, strain SQS1, hits give low values",1.01
same,normalized growth,"locus YOR083W, strain WHI5 (second series), hits give low values",1.01
same,normalized growth,"locus YPL241C, strain CIN2, hits give low values",1.01
CC(C)CCCC1(C)C=Cc2c(O)c3c(c(CCC(C)C)c2O1)OC12C(CC4CC1C(C)(C)OC2(CCC(C)C(=O)O)C4O)C3=O (stereo not drawn),normalized growth,"locus YAL021C, strain ccr4, hits give low values",1
same,normalized growth,"locus YAL026C, strain drs2, hits give low values",0.991
same,normalized growth,"locus YAL030W, strain snc1, hits give low values",1
same,normalized growth,"locus YBL061C, strain skt5, hits give low values",0.996
same,normalized growth,"locus YBR009C, strain hhf1, hits give low values",0.992
same,normalized growth,"locus YBR023C, strain chs3, hits give low values",0.998
same,normalized growth,"locus YBR171W, strain sec66, hits give low values",0.991
same,normalized growth,"locus YBR231C, strain swc5, hits give low values",0.997
same,normalized growth,"locus YBR279W, strain paf1, hits give low values",0.994
same,normalized growth,"locus YCL011C, strain gbp2, hits give low values",0.994
same,normalized growth,"locus YCL016C, strain dcc1, hits give low values",0.989
same,normalized growth,"locus YCL061C, strain MRC1, hits give low values",0.986
same,normalized growth,"locus YCL069W, strain vba3, hits give low values",0.998
same,normalized growth,"locus YCR088W, strain abp1, hits give low values",0.997
same,normalized growth,"locus YDL005C, strain med2, hits give low values",0.985
same,normalized growth,"locus YDL040C, strain nat1, hits give low values",0.995
same,normalized growth,"locus YDR001C, strain nth1, hits give low values",0.998
same,normalized growth,"locus YDR069C, strain doa4, hits give low values",0.988
same,normalized growth,"locus YDR137W, strain rgp1, hits give low values",0.815 (active)
same,normalized growth,"locus YDR159W, strain sac3, hits give low values",0.991
same,normalized growth,"locus YDR195W, strain ref2",1.01
same,normalized growth,"locus YDR297W, strain sur2, hits give low values",0.998
same,normalized growth,"locus YDR334W, strain swr1, hits give low values",0.975
same,normalized growth,"locus YDR335W, strain msn5, hits give low values",0.995
same,normalized growth,"locus YDR392W, strain spt3, hits give low values",0.925
same,normalized growth,"locus YEL003W, strain gim4, hits give low values",0.982
same,normalized growth,"locus YEL037C, strain rad23, hits give low values",1.03
same,normalized growth,"locus YEL061C, strain CIN8 (second series), hits give low values",0.996
same,normalized growth,"locus YER015W, strain faa2, hits give low values",1
same,normalized growth,"locus YER016W, strain bim1, hits give low values",0.99
same,normalized growth,"locus YER111C, strain swi4, hits give low values",1.02
same,normalized growth,"locus YER155C, strain BEM2 (second series), hits give low values",1.01
same,normalized growth,"locus YFR010W, strain ubp6, hits give low values",0.986
same,normalized growth,"locus YGL167C, strain pmr1, hits give low values",0.988
same,normalized growth,"locus YGL173C, strain kem1, hits give low values",0.991
same,normalized growth,"locus YGL227W, strain vid30, hits give low values",1.01
same,normalized growth,"locus YGL240W, strain doc1, hits give low values",0.979
same,normalized growth,"locus YGL253W, strain hxk2, hits give low values",1
same,normalized growth,"locus YHR013C, strain ard1, hits give low values",1.02
same,normalized growth,"locus YHR027C, strain rpn1, hits give low values",1
same,normalized growth,"locus YHR030C, strain SLT2, hits give low values",0.966
same,normalized growth,"locus YHR079C, strain IRE1, hits give low values",0.971
same,normalized growth,"locus YHR142W, strain chs7, hits give low values",1.01
same,normalized growth,"locus YJL092W, strain hpr5, hits give low values",0.988
same,normalized growth,"locus YJL095W, strain BCK1 (second series), hits give low values",1
same,normalized growth,"locus YJL095W, strain BCK1, hits give low values",0.987
same,normalized growth,"locus YJL115W, strain asf1, hits give low values",0.996
same,normalized growth,"locus YJL129C, strain trk1, hits give low values",0.958
same,normalized growth,"locus YJL154C, strain vps35, hits give low values",0.994
same,normalized growth,"locus YJL164C, strain tpk1, hits give low values",0.982
same,normalized growth,"locus YJL166W, strain qcr8, hits give low values",0.996
same,normalized growth,"locus YJL187C, strain SWE1, hits give low values",0.997
same,normalized growth,"locus YJR066W, strain TOR1, hits give low values",0.919
same,normalized growth,"locus YKL160W, strain elf1, hits give low values",1
same,normalized growth,"locus YKR026C, strain gcn3, hits give low values",1
same,normalized growth,"locus YKR091W, strain srl3, hits give low values",0.998
same,normalized growth,"locus YLL001W, strain dnm1, hits give low values",1
same,normalized growth,"locus YLL026W, hits give low values",0.997
same,normalized growth,"locus YLL041C, strain sdh2, hits give low values",0.995
same,normalized growth,"locus YLR027C, strain aat2, hits give low values",0.999
same,normalized growth,"locus YLR113W, strain HOG1, hits give low values",0.941
same,normalized growth,"locus YLR221C, strain rsa3, hits give low values",0.989
same,normalized growth,"locus YLR258W, strain gsy2, hits give low values",0.998
same,normalized growth,"locus YLR262C, strain YPT6 (second series), hits give low values",0.919
same,normalized growth,"locus YLR320W, strain mms22, hits give low values",0.99
same,normalized growth,"locus YLR342W, strain FKS1, hits give low values",1
same,normalized growth,"locus YLR357W, strain rsc2, hits give low values",1.04
same,normalized growth,"locus YLR370C, strain arc18, hits give low values",0.999
same,normalized growth,"locus YLR384C, strain iki3, hits give low values",0.992
same,normalized growth,"locus YML120C, strain ndi1, hits give low values",0.997
same,normalized growth,"locus YMR058W, strain fet3, hits give low values",0.986
same,normalized growth,"locus YMR125W, strain sto1, hits give low values",0.991
same,normalized growth,"locus YMR129W, hits give low values",0.993
same,normalized growth,"locus YMR205C, strain PFK2, hits give low values",0.955
same,normalized growth,"locus YMR231W, strain pep5, hits give low values",0.986
same,normalized growth,"locus YNL071W, strain lat1, hits give low values",0.969
same,normalized growth,"locus YNL183C, strain NPR1, hits give low values",0.92
same,normalized growth,"locus YNL209W, strain ssb2, hits give low values",0.99
same,normalized growth,"locus YNL248C, strain rpa49, hits give low values",1.01
same,normalized growth,"locus YNL322C, strain KRE1 (second series), hits give low values",1.01
same,normalized growth,"locus YNR049C, strain mso1, hits give low values",1.01
same,normalized growth,"locus YOR001W, strain rrp6, hits give low values",0.983
same,normalized growth,"locus YOR070C, strain gyp1, hits give low values",0.995
same,normalized growth,"locus YOR080W, strain dia2, hits give low values",1
same,normalized growth,"locus YOR083W, strain WHI5, hits give low values",0.99
same,normalized growth,"locus YOR106W, strain vam3, hits give low values",0.996
same,normalized growth,"locus YOR231W, strain MKK1, hits give low values",0.964
same,normalized growth,"locus YOR265W, strain rbl2, hits give low values",1
same,normalized growth,"locus YOR270C, strain vph1, hits give low values",0.955
same,normalized growth,"locus YOR290C, strain snf2, hits give low values",0.995
same,normalized growth,"locus YPL051W, strain arl3, hits give low values",0.98
same,normalized growth,"locus YPL078C, strain atp4, hits give low values",1
same,normalized growth,"locus YPL106C, strain sse1, hits give low values",1
same,normalized growth,"locus YPL240C, strain hsp82, hits give low values",1.01
same,normalized growth,"locus YPL256C, strain CLN2, hits give low values",0.985

# — PubChem BioAssay AID1159580 (chemical genetic matrix, 2015)
